Results as given in PubChem BioAssay (NCI).
“And” between values parts separate entries of the source, which are not always exact repeats. Identical values can stand only once. The panel holds about 83,000 compounds, 20% with a hit somewhere; the sample as a whole holds those more often.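 How to read the values: 0–100, growth inhibition (40 = 60% inhibited); 0, no net growth; -100 to 0, cell death (-40 = 40% of starting cells died; -100 = all dead).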 The source made the active and inactive calls. The calls were made as follows: active = growth percent below 10; inactive = the rest.

Legend:
Experiment in all cases: NCI-60 one-dose screen, 48 h (100 = growth as untreated, 0 = no growth, -100 = all killed)
NCI-H23 lung = conditions: 10 µM unless noted
NCI-H226 lung = conditions: 10 µM unless noted
NCI-H322M lung = conditions: 10 µM unless noted
HOP-62 NSCLC = conditions: 10 µM unless noted
NCI-H460 lung = conditions: 10 µM unless noted
HOP-92 NSCLC = conditions: 10 µM
NCI-H522 lung = conditions: 10 µM
A549/ATCC NSCLC = conditions: 10 µM unless noted
786-0 renal = conditions: 10 µM unless noted
COLO 205 colon = conditions: 10 µM unless noted
DU-145 prostate = conditions: 10 µM unless noted
K-562 leukemia = conditions: 10 µM unless noted
MALME-3M melanoma = conditions: 10 µM unless noted
MDA-MB-231 breast = conditions: 10 µM unless noted
RXF 393 renal = conditions: 10 µM unless noted
SF-268 CNS = conditions: 10 µM unless noted
SF-295 CNS = conditions: 10 µM unless noted
SF-539 CNS = conditions: 10 µM unless noted
UACC-257 melanoma = conditions: 10 µM unless noted
M14 melanoma = conditions: 10 µM unless noted

| Compound | growth (NCI-H23 lung) | growth (NCI-H226 lung) | growth (NCI-H322M lung) | growth (HOP-62 NSCLC) | growth (NCI-H460 lung) | growth (HOP-92 NSCLC) | growth (NCI-H522 lung) | growth (A549/ATCC NSCLC) | growth (786-0 renal) | growth (COLO 205 colon) | growth (DU-145 prostate) | growth (K-562 leukemia) | growth (MALME-3M melanoma) | growth (MDA-MB-231 breast) | growth (RXF 393 renal) | growth (SF-268 CNS) | growth (SF-295 CNS) | growth (SF-539 CNS) | growth (UACC-257 melanoma) | growth (M14 melanoma) |
| --- | --- | --- | --- | --- | --- | --- | --- | --- | --- | --- | --- | --- | --- | --- | --- | --- | --- | --- | --- | --- |
| CC[C@H](CC[C@@H](C)[C@H]1CC[C@H]2[C@@H]3CC=C4C[C@@H](O)CC[C@]4(C)[C@H]3CC[C@]12C)C(C)C | 5.59% (active) and 96.6% (inactive) | 99.6% (inactive) and 101% (inactive) | 92.6% (inactive) and 103% (inactive) | 108% (inactive) and 101% (inactive) | 105% (inactive) and 107% (inactive) | 83.5% (inactive) | 18.7% (inactive) and 97% (inactive) | 102% (inactive) | 95.3% (inactive) and 106% (inactive) | 103% (inactive) and 107% (inactive) | 114% (inactive) and 103% (inactive) | 106% (inactive) | 106% (inactive) and 104% (inactive) | 115% (inactive) and 97.9% (inactive) | 104% (inactive) | 101% (inactive) and 97.6% (inactive) | 98.3% (inactive) and 101% (inactive) | 92.2% (inactive) and 99.1% (inactive) | 97.5% (inactive) | 103% (inactive) and 106% (inactive) |
| c1ccc(CNCCNCc2ccccc2)cc1 | 117% (inactive) | 90.4% (inactive) | 106% (inactive) | 98.8% (inactive) | 104% (inactive) | 80.6% (inactive) | 106% (inactive) | 101% (inactive) | 107% (inactive) | 109% (inactive) | 114% (inactive) | 98.1% (inactive) | 109% (inactive) | 118% (inactive) | 104% (inactive) | 120% (inactive) | 90.8% (inactive) | 101% (inactive) | 117% (inactive) | 111% (inactive) |
| CC1CCC(C(C)C)C(NNC(N)=O)C1 (stereo not given) | 106% (inactive) | 102% (inactive) | 102% (inactive) | 100% (inactive) | 104% (inactive) | 91.5% (inactive) | 94.9% (inactive) | 89.7% (inactive) | 106% (inactive) | 110% (inactive) | 106% (inactive) | 101% (inactive) | 110% (inactive) | 97.5% (inactive) | 101% (inactive) | 106% (inactive) | 103% (inactive) | 110% (inactive) | 87.3% (inactive) | 106% (inactive) |
| Cc1ccc(=O)[nH]n1 | 97.8% (inactive) and 98.7% (inactive) | 102% (inactive) and 100% (inactive) | 104% (inactive) and 103% (inactive) | 110% (inactive) and 91.9% (inactive) | 105% (inactive) and 107% (inactive) | 85.1% (inactive) | 108% (inactive) and 96.2% (inactive) | 102% (inactive) and 91.4% (inactive) | 111% (inactive) | 111% (inactive) and 115% (inactive) | 101% (inactive) and 116% (inactive) | 99.7% (inactive) and 97.2% (inactive) | 112% (inactive) and 106% (inactive) | 118% (inactive) | 105% (inactive) | 99.4% (inactive) and 103% (inactive) | 113% (inactive) and 101% (inactive) | 110% (inactive) and 109% (inactive) | 101% (inactive) and 94.1% (inactive) | 111% (inactive) and 110% (inactive) |
| O=C1C=C(Nc2ccccc2)c2ccccc2C1=O | 23% (inactive) and 66.1% (inactive) | 66.4% (inactive) and 83.4% (inactive) | 88.3% (inactive) and 98.1% (inactive) | 19.1% (inactive) and 123% (inactive) | 14.5% (inactive) and 93.2% (inactive) | 89.7% (inactive) | 76.8% (inactive) and 86.6% (inactive) | 6.95% (active) and 93.7% (inactive) | 99.8% (inactive) and 99.3% (inactive) | 108% (inactive) and 91.9% (inactive) | 21.2% (inactive) and 97.3% (inactive) | 54.7% (inactive) and 98.7% (inactive) | 70.1% (inactive) and 71% (inactive) | 69.1% (inactive) and 59.7% (inactive) | 96.7% (inactive) | 80.3% (inactive) and 92.8% (inactive) | 61.1% (inactive) and 105% (inactive) | 44.4% (inactive) and 105% (inactive) | 88.7% (inactive) and 97.9% (inactive) | 47% (inactive) and 107% (inactive) |
| COc1cc(C(O)C2C(=O)OCC2C2(c3ccc4c(c3)OCO4)SCCCS2)cc(OC)c1OC (stereo not given) | 93.8% (inactive) | 100% (inactive) | 104% (inactive) | 101% (inactive) | 107% (inactive) | 77.8% (inactive) | 86.5% (inactive) | 97.1% (inactive) | 103% (inactive) | 94.2% (inactive) | 103% (inactive) | 97.7% (inactive) | 91.1% (inactive) | 95.3% (inactive) | 101% (inactive) | 94.3% (inactive) | 92.9% (inactive) | 102% (inactive) | 104% (inactive) | 96.8% (inactive) |
| COc1ccc(N/C=C/C2=[N+](C)c3ccccc3C2(C)C)c(OC)c1 | 79.8% (inactive) | 83% (inactive) | 102% (inactive) | 92.7% (inactive) | 96.3% (inactive) | 69.5% (inactive) | 89.9% (inactive) | 92.9% (inactive) | 88.9% (inactive) | 99.5% (inactive) | 102% (inactive) | 103% (inactive) | 85.5% (inactive) | 85.2% (inactive) | 97.4% (inactive) | 95.6% (inactive) | 86.2% (inactive) | 102% (inactive) | 99.5% (inactive) | 86.4% (inactive) |
| CCCCOc1ccc(Nc2cc(Cl)ccc2C(=O)O)cn1 | 103% (inactive) and 92.9% (inactive) | 109% (inactive) and 97.5% (inactive) | 110% (inactive) and 105% (inactive) | 88.4% (inactive) and 90% (inactive) | 104% (inactive) and 99% (inactive) | 74.8% (inactive) | 46.4% (inactive) and 98.2% (inactive) | 96.5% (inactive) and 98.1% (inactive) | 92% (inactive) | 119% (inactive) and 103% (inactive) | 120% (inactive) and 121% (inactive) | 107% (inactive) and 108% (inactive) | 140% (inactive) and 121% (inactive) | 113% (inactive) and 111% (inactive) | 130% (inactive) and 104% (inactive) | 111% (inactive) and 107% (inactive) | 108% (inactive) and 109% (inactive) | 99.1% (inactive) and 97.7% (inactive) | 111% (inactive) and 98.2% (inactive) | 101% (inactive) and 107% (inactive) |
| O=C1OC(C(O)C(O)CO)C(O)=C1O (stereo not given) | 113% (inactive) and 98.1% (inactive) | 100% (inactive) | 111% (inactive) and 97.3% (inactive) | 94.4% (inactive) and 88.1% (inactive) | 96.8% (inactive) and 112% (inactive) | 89.5% (inactive) | 8.89% (active) and 80% (inactive) | 104% (inactive) and 74.9% (inactive) | 95% (inactive) and 97.2% (inactive) | 101% (inactive) and 96.9% (inactive) | 115% (inactive) | 99% (inactive) and 90.4% (inactive) | 94.2% (inactive) | 116% (inactive) and 101% (inactive) | 116% (inactive) | 109% (inactive) and 105% (inactive) | 136% (inactive) and 101% (inactive) | 96.8% (inactive) | 98.7% (inactive) and 88.2% (inactive) | 96.9% (inactive) and 100% (inactive) |
| C#CCOC(=O)Nc1ccccc1 | 98.9% (inactive) | 108% (inactive) | 106% (inactive) | 113% (inactive) | 103% (inactive) | 102% (inactive) | 101% (inactive) | 97.4% (inactive) | 94.7% (inactive) | 106% (inactive) | 106% (inactive) | 96.9% (inactive) | 115% (inactive) | 116% (inactive) | 124% (inactive) | 105% (inactive) | 107% (inactive) | 97.5% (inactive) | 93.7% (inactive) | 103% (inactive) |
